From PubChem BioAssay (Tox21) come the findings set out here.

Each structure is given as a SMILES string. Records with an inconclusive call do not appear. Values without a mark were called inactive. Unless noted, calls follow the shape of the full dose curve.
% is scaled to controls: 0 for no effect and ±100 for the full control effect.
Also: nearly all actives have a fitted effect of over 30% in size.

Test system in the first experiment: not listed separately
Kind of experiment: qHTS assay to identify small molecule agonists of the estrogen receptor alpha (ER-alpha) signaling pathway in the presence of an antagonist - cell viability counter screen (AID 1259386; active = well fitted cell-killing curve with a large enough effect in the repeat runs;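 also: cells exposed to compounds for 22 h at 37 °C before the viability read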). The following applies: VM7Luc4E2 viability, CellTiter-Fluor fluorescence, 22 h; series mostly up to 92.4 µM; activity change, negative = cytotoxicity: at the top concentration. Put shortly:
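Read-out: CellTiter-Fluor fluorescence after 1hr reagent incubation, measured in the same wells as the luciferase readout. VM7Luc4E2 cells were exposed to 15 compound concentrations with 10.0nM ICI-182,780 for 22hr at 37C.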
Regarding `CCOP(=S)(OCC)SCSc1ccc(Cl)cc1`, the “activity change, negative = cytotoxicity” value was 0.0763%.
Regarding `CCOC(=O)N(C)C(=O)CSP(=S)(OCC)OCC`, the “activity change, negative = cytotoxicity” value was 1.38%.
Still for that read-out and setting: next, `CCOP(=S)(Oc1cnc(C(C)(C)C)nc1)OC(C)C` (centres undefined): -1.52%; `CCCCN(CCCCO)N=O`: 0.849%; `NC1=NC(=O)C(c2ccccc2)O1` (centres undefined): 4.24% [at 42.5 µM].
Still for that read-out and setting: the same measure for `CCC(Cl)[N+](=O)[O-]` (centres undefined): 0.128%; for `CCCSC(=O)Cl`: 1.95%; for `CCN(CC)C(C)C(=O)c1ccccc1` (centres undefined): 2.36% [at 42.5 µM].
In the case of `C[N+](=O)[O-]`, the “activity change, negative = cytotoxicity” value was 3.81%.
The same measure, in the same setting: the same measure for `ClCC(Cl)Cl`: 0.366%; for `CC(=O)C(Cl)Cl`: 0.701%; for `CC1=C(C(=O)O)N2C(=O)[C@@H](N)[C@H]2SC1`: 2.04% [at 19 µM].
As for `CCOc1nc(C(Cl)(Cl)Cl)ns1`, the “activity change, negative = cytotoxicity” value is 1.6%.
Same read-out and setting: next, `CNC(=O)Oc1cccc(C(C)C)c1`: 0.929%.
`ClC(Cl)C(Cl)Cl`: the “activity change, negative = cytotoxicity” value is 3.72%.
The same measure, in the same setting: the same measure for `CN1C[C@@H](NS(=O)(=O)N(C)C)C[C@@H]2c3cccc4c3c(cn4C)C[C@H]21`: -11.8% [at 42.5 µM]; for `CC(C=O)Cc1ccc2c(c1)OCO2` (centres undefined): 0.128%.
Same read-out and setting: the same measure for `CCCCOP(=O)(O)OCCCC`: 3.28%; for `Cc1cccc(C#N)c1`: 2.25%.
Still for that read-out and setting: the same measure for `O=[N+]([O-])c1cc(Cl)c(Cl)c(Cl)c1`: -0.042%; for `Nc1ccccc1Cl`: 0.977%.
For the compound `O=C1c2ccccc2C(=O)c2ccccc21`, the activity change, negative = cytotoxicity was 2.11% [at 19 µM].
On to `CNC(=O)Oc1c(C(C)(C)C)cc(C)cc1C(C)(C)C`, for which the “activity change, negative = cytotoxicity” value was -1.84%.
Still for that read-out and setting: next, `N#CCBr`: -1.47%; `CCSC(=O)N(CC)C1CCCCC1`: 1.16%; `CNC(=O)Oc1ccc(N(C)C)c(C)c1`: 0.915%.
Still for that read-out and setting: the same measure for `c1cc2c(c(N3CCNCC3)c1)OCCO2`: -2.83% [at 42.5 µM]; for `OC(Cn1cncn1)(c1ccc(F)cc1)c1ccccc1F` (centres undefined): -0.208%; for `CC1=NNC(=O)N(/N=C/c2cccnc2)C1`: 2.43%.
As to `OCCSCSCCO`, the “activity change, negative = cytotoxicity” value was 0.143%.
Still for that read-out and setting: the same measure for `O=NN1CCN(N=O)CC1`: 4.73%; for `CNC(=O)O/N=C(\C)SC`: 10%; for `O=C(O)c1ccc2[nH]cc(CCCCN3CC=C(c4ccccc4)CC3)c2c1`: -7.25% [at 42.5 µM].
The same measure, in the same setting: next, `CCC1(c2ccccc2)C(=O)NC(=O)NC1=O`: 4.18%.
Still for that read-out and setting: next, `N#CCNCC#N`: 1.55%.
As to `ClCCOCOCCCl`, the “activity change, negative = cytotoxicity” value is 1.3%.
Same read-out and setting: the same measure for `CN(C)CCc1ccc(O)cc1`: 0.102% [at 42.5 µM].

Another experiment deals with Progesterone receptor (Homo sapiens) (UniProt P06401). Briefly: qHTS assay to identify small molecule agonists of the progesterone receptor (PR) signaling pathway (AID 1346784). The following applies: PR-UAS-bla HEK293T, beta-lactamase FRET ratio, 16 h; series mostly up to 92.4 µM; activation: at the top concentration. In outline: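 Using charcoal-stripped serum (2%) to limit endogenous steroids, PR-UAS-bla HEK 293T cells received compounds for 16 hr at 37C after 6 hr plating; beta-lactamase FRET fluorescence was recorded following 2 hr substrate loading at room temperature.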
Progesterone receptor (Homo sapiens), sequence (P06401 whole entry, looked up): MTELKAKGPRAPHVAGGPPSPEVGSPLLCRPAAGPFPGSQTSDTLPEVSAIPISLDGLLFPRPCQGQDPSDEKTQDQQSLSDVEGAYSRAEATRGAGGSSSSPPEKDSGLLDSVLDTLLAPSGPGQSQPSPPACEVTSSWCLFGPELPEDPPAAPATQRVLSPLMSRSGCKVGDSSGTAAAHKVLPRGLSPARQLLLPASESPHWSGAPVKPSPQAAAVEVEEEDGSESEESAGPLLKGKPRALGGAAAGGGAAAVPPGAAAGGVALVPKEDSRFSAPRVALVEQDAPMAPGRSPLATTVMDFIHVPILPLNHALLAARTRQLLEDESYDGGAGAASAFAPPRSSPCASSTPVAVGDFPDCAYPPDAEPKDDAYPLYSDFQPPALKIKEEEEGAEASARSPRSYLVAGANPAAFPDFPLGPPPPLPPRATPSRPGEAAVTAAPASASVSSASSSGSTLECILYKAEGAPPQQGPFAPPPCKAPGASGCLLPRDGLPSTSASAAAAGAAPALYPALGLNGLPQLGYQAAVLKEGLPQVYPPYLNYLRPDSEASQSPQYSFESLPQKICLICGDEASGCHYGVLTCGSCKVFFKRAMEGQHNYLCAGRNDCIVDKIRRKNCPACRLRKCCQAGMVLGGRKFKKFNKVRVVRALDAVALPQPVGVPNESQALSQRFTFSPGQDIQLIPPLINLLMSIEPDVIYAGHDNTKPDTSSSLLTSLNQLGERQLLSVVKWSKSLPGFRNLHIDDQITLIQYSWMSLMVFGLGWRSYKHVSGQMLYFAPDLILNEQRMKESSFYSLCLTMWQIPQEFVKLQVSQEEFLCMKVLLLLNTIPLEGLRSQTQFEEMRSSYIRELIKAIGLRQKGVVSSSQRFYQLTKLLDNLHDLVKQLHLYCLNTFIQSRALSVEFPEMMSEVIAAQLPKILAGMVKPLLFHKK
Consider `CCOP(=S)(OCC)SCSc1ccc(Cl)cc1`, for which the “activation” value is 3.11%.
Still for that read-out and setting: next, `CCOC(=O)N(C)C(=O)CSP(=S)(OCC)OCC`: 0.0808%; `CCOP(=S)(Oc1cnc(C(C)(C)C)nc1)OC(C)C` (centres undefined): 0.809%.
Same read-out and setting: next, `CCCCN(CCCCO)N=O`: -0.513%.
The same measure, in the same setting: the same measure for `NC1=NC(=O)C(c2ccccc2)O1` (centres undefined): -0.506% [at 42.5 µM]; for `CCC(Cl)[N+](=O)[O-]` (centres undefined): 0.393%; for `CCCSC(=O)Cl`: 0.0817%.
On to `CCN(CC)C(C)C(=O)c1ccccc1` (centres undefined), for which the “activation” value was -0.545% [at 42.5 µM].
Still for that read-out and setting: next, `C[N+](=O)[O-]`: 0.476%; `ClCC(Cl)Cl`: -0.537%.
Same read-out and setting: next, `CC(=O)C(Cl)Cl`: -0.591%; `CC1=C(C(=O)O)N2C(=O)[C@@H](N)[C@H]2SC1`: -0.285% [at 19 µM]; `CCOc1nc(C(Cl)(Cl)Cl)ns1`: 0.829%.
Same read-out and setting: the same measure for `CNC(=O)Oc1cccc(C(C)C)c1`: 0.023%.
Regarding `ClC(Cl)C(Cl)Cl`, the “activation” value is -0.717%.
The same measure, in the same setting: next, `CN1C[C@@H](NS(=O)(=O)N(C)C)C[C@@H]2c3cccc4c3c(cn4C)C[C@H]21`: 1.82% [at 42.5 µM]; `CC(C=O)Cc1ccc2c(c1)OCO2` (centres undefined): 0.24%; `CCCCOP(=O)(O)OCCCC`: -0.613%.
On the same count and under the same terms, next, `Cc1cccc(C#N)c1`: -1.51%; `O=[N+]([O-])c1cc(Cl)c(Cl)c(Cl)c1`: -0.341%; `Nc1ccccc1Cl`: 0%.
On to `O=C1c2ccccc2C(=O)c2ccccc21`, for which the activation is -0.0487% [at 19 µM].
On the same count and under the same terms, next, `CNC(=O)Oc1c(C(C)(C)C)cc(C)cc1C(C)(C)C`: 0.473%.
The same measure, in the same setting: the same measure for `N#CCBr`: 2.42%.
Same read-out and setting: the same measure for `CCSC(=O)N(CC)C1CCCCC1`: 2.69%; for `CNC(=O)Oc1ccc(N(C)C)c(C)c1`: -0.482%.
Consider `c1cc2c(c(N3CCNCC3)c1)OCCO2`, for which the “activation” value is -1.89% [at 42.5 µM].
For the compound `OC(Cn1cncn1)(c1ccc(F)cc1)c1ccccc1F` (centres undefined), the “activation” value was -1.25%.
On the same count and under the same terms, the same measure for `CC1=NNC(=O)N(/N=C/c2cccnc2)C1`: 0.943%; for `OCCSCSCCO`: -0.91%; for `O=NN1CCN(N=O)CC1`: 0.609%.
The same measure, in the same setting: the same measure for `CNC(=O)O/N=C(\C)SC`: 0.377%; for `O=C(O)c1ccc2[nH]cc(CCCCN3CC=C(c4ccccc4)CC3)c2c1`: -2.73% [at 42.5 µM].
The same measure, in the same setting: next, `CCC1(c2ccccc2)C(=O)NC(=O)NC1=O`: 0.788%.
`N#CCNCC#N`: the “activation” value was -0.505%.
On the same count and under the same terms, the same measure for `ClCCOCOCCCl`: -0.0614%.
As for `CN(C)CCc1ccc(O)cc1`, the “activation” value is -0.999% [at 42.5 µM].
